What all share (conditions): treatment time: 24 h
Assay [1] relates to WPMY1-GM130-SQSTM1. Briefly: lowest phenotypically active concentration; higher = less potent. The essentials: (§1)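 Phenotypic activity depended on meeting both a deviation and a reproducibility criterion. The fifteen gene-edited A549, HepG2 and WPMY1 reporter lines were treated at 0.3, 1, 3 or 9 µM for 24 h, four wells each, then imaged live with features normalised to solvent control wells. Deviation required ≥3 of 4 wells past the 95th percentile of control Euclidean distances, and reproducibility a median replicate Pearson correlation above the 95th percentile of non-replicates.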

In the next assay the test system is A549-ACTB-RAB5A. Briefly: phenotypically active (imaging signature differs from DMSO and reproducible) at any of 0.3-9 uM (binary (1 = active, 0 = inactive)); higher = active. The method in brief:
as §1

For a further assay, the system named is A549-CANX-COX4. The description is as above. The essentials: as §1
A further assay has as its system A549-GM130-SQSTM1. The description is as above. The essentials: as §1
The subject of another assay is A549-TP53BP1-CLTA. Described as above. The essentials: as §1
The test system of another assay is A549-TUBA1B-RELA. The description is as above. The method in brief: as §1
In another assay the test system is HepG2-ACTB-RAB5A. The assay is described as above. The method in brief:
as §1

The test system of another assay is HepG2-CANX-COX4. Described as above. The method in brief:
as §1

The next assay has as its system HepG2-GM130-SQSTM1. The description is as above. The method in brief: as §1
In a further assay the test system is HepG2-TP53BP1-CLTA. Described as above. The method in brief: as §1
Another assay deals with HepG2-TUBA1B-RELA. Described as above. The essentials: as §1
For assay [2], the system named is WPMY1-ACTB-RAB5A. Described as above. The essentials: as §1
For assay [3], the system named is WPMY1-CANX-COX4. Described as above. The method in brief: as §1
Assay [4] concerns WPMY1-GM130-SQSTM1. The assay is described as above. The essentials: as §1
Assay [5] deals with WPMY1-TP53BP1-CLTA. The assay is described as above. The method in brief: as §1
Assay [6] deals with WPMY1-TUBA1B-RELA. The description is as above. The method in brief: as §1
The test system of assay [7] is WPMY1-ACTB-RAB5A. In words: lowest phenotypically active concentration; higher = less potent. The essentials: as §1
The test system of assay [8] is WPMY1-CANX-COX4. Described as above. The method in brief: as §1
Assay [9] deals with WPMY1-TP53BP1-CLTA. Described as above. The method in brief:
as §1

Assay [10] relates to WPMY1-TUBA1B-RELA. The assay is described as above. The method in brief: as §1

Six molecules from the supplement of paper PMC7411054 can be followed below.

As for `C[C@]12CC[C@@H]3c4ccc(O)cc4CC[C@H]3[C@@H]1CC[C@@H]2OC(=O)CCC1CCCC1` [estradiol cypionate], the “lowest phenotypically active concentration” value with WPMY1-GM130-SQSTM1 [1] turned out to be 9 µM. In addition, the phenotypically active in the assay on A549-ACTB-RAB5A, with A549-CANX-COX4, with A549-GM130-SQSTM1, in the assay on A549-TP53BP1-CLTA, with A549-TUBA1B-RELA and in the assay on HepG2-ACTB-RAB5A was 0 (inactive) in each case. The phenotypically active with HepG2-CANX-COX4, with HepG2-GM130-SQSTM1, in the assay on HepG2-TP53BP1-CLTA, in the assay with HepG2-TUBA1B-RELA, in the assay with WPMY1-ACTB-RAB5A [2] and in the assay with WPMY1-CANX-COX4 [3] was 0 (inactive) in each case. The figures for the phenotypically active in the assay on WPMY1-GM130-SQSTM1 [4], in the assay with WPMY1-TP53BP1-CLTA [5] and with WPMY1-TUBA1B-RELA [6] were 1 (active), 0 (inactive) and 0 (inactive), respectively.
As for `Cc1cnc(NC(=O)C2=C(O)c3ccccc3S(=O)(=O)N2C)s1` [meloxicam], the phenotypically active with A549-ACTB-RAB5A, in the assay with A549-CANX-COX4, in the assay on A549-GM130-SQSTM1, in the assay with A549-TUBA1B-RELA, in the assay with HepG2-ACTB-RAB5A and in the assay with HepG2-CANX-COX4 was 0 (inactive) throughout. Also, the phenotypically active with HepG2-GM130-SQSTM1, in the assay on HepG2-TUBA1B-RELA, in the assay on WPMY1-ACTB-RAB5A [2], in the assay with WPMY1-CANX-COX4 [3], in the assay on WPMY1-GM130-SQSTM1 [4] and in the assay on WPMY1-TUBA1B-RELA [6] was 0 (inactive) each time.
With `CCN(CC)CCCC(C)Nc1ccnc2cc(Cl)ccc12` (stereo unspecified) [chloroquine], the “lowest phenotypically active concentration” value was 3 µM in the assay on WPMY1-ACTB-RAB5A [7]; 3 µM with WPMY1-CANX-COX4 [8]; 3 µM in the assay on WPMY1-GM130-SQSTM1 [1]; 9 µM in the assay with WPMY1-TP53BP1-CLTA [9]; 9 µM with WPMY1-TUBA1B-RELA [10]. Besides, the phenotypically active with A549-CANX-COX4 is 0 (inactive); in the assay with A549-TP53BP1-CLTA, 1 (active); in the assay with HepG2-ACTB-RAB5A it was 1 (active); with HepG2-CANX-COX4, 1 (active); in the assay with HepG2-GM130-SQSTM1 it was 1 (active); in the assay with HepG2-TP53BP1-CLTA, 1 (active). Also, the phenotypically active in the assay on HepG2-TUBA1B-RELA, in the assay on WPMY1-ACTB-RAB5A [2], in the assay on WPMY1-CANX-COX4 [3], in the assay on WPMY1-GM130-SQSTM1 [4], in the assay with WPMY1-TP53BP1-CLTA [5] and in the assay with WPMY1-TUBA1B-RELA [6] was 1 (active) throughout.
Regarding `NCCC(O)(P(=O)(O)O)P(=O)(O)O` [pamidronate], the phenotypically active in the assay with A549-CANX-COX4, in the assay on A549-TP53BP1-CLTA, with HepG2-ACTB-RAB5A, in the assay with HepG2-CANX-COX4, with HepG2-GM130-SQSTM1 and with HepG2-TP53BP1-CLTA was 0 (inactive) each time. The phenotypically active in the assay with HepG2-TUBA1B-RELA, in the assay on WPMY1-ACTB-RAB5A [2], with WPMY1-CANX-COX4 [3], in the assay on WPMY1-GM130-SQSTM1 [4], with WPMY1-TP53BP1-CLTA [5] and in the assay on WPMY1-TUBA1B-RELA [6] was 0 (inactive) throughout.
As for `N#Cc1c(NC(=O)c2cccc3ccccc23)sc2c1CCCC2`, the “lowest phenotypically active concentration” value with WPMY1-ACTB-RAB5A [7], with WPMY1-CANX-COX4 [8], in the assay on WPMY1-GM130-SQSTM1 [1], in the assay on WPMY1-TP53BP1-CLTA [9] and in the assay with WPMY1-TUBA1B-RELA [10] was ≤ 0.3 µM throughout. Also, the phenotypically active in the assay with A549-CANX-COX4, in the assay with A549-TP53BP1-CLTA, in the assay on HepG2-ACTB-RAB5A, with HepG2-CANX-COX4, in the assay on HepG2-GM130-SQSTM1 and in the assay on HepG2-TP53BP1-CLTA was 1 (active) throughout. Also, the phenotypically active in the assay on HepG2-TUBA1B-RELA, in the assay on WPMY1-ACTB-RAB5A [2], in the assay with WPMY1-CANX-COX4 [3], in the assay on WPMY1-GM130-SQSTM1 [4], in the assay with WPMY1-TP53BP1-CLTA [5] and with WPMY1-TUBA1B-RELA [6] was 1 (active) throughout.
In the case of `CC(C)CCN1c2nc(Nc3cc(F)c(O)c(F)c3)ncc2N(C)C(=O)C1C` (stereo unspecified), the “lowest phenotypically active concentration” value in the assay on WPMY1-ACTB-RAB5A [7] was 3 µM; with WPMY1-CANX-COX4 [8], 3 µM; in the assay with WPMY1-GM130-SQSTM1 [1], ≤ 0.3 µM; in the assay with WPMY1-TP53BP1-CLTA [9], ≤ 0.3 µM; with WPMY1-TUBA1B-RELA [10], 3 µM. In addition, the phenotypically active was 0 (inactive) in the assay with A549-CANX-COX4; 1 (active) in the assay on A549-TP53BP1-CLTA; 1 (active) in the assay on HepG2-ACTB-RAB5A; 1 (active) in the assay with HepG2-CANX-COX4; 1 (active) in the assay with HepG2-GM130-SQSTM1; 1 (active) with HepG2-TP53BP1-CLTA. In addition, the phenotypically active in the assay on HepG2-TUBA1B-RELA, in the assay on WPMY1-ACTB-RAB5A [2], in the assay with WPMY1-CANX-COX4 [3], in the assay with WPMY1-GM130-SQSTM1 [4], in the assay with WPMY1-TP53BP1-CLTA [5] and in the assay on WPMY1-TUBA1B-RELA [6] was 1 (active) throughout.
